Results published in publication PMC7862700, “An all-to-all approach to the identification of sequence-specific readers for epigenetic DNA modifications on cytosine”.

What was measured:
Test in all cases: DAPPL (digital affinity profiling via proximity ligation, sequencing); 10 mM Tris-HCl pH 7.5, 50 mM NaCl, 1 mM DTT, 4% glycerol, room temperature, 30 min; GST-TFs on glutathione beads, 16-mer random dsDNA library, 0.1% formaldehyde crosslink after washing; high values mean tight binding
Conditions in all cases: protein: recombinant; tags: N-terminal GST; dsDNA, one strand shown
[1] = biological target: T1, FEV (Homo sapiens, UniProt Q99581 1-238)
T1 sequence: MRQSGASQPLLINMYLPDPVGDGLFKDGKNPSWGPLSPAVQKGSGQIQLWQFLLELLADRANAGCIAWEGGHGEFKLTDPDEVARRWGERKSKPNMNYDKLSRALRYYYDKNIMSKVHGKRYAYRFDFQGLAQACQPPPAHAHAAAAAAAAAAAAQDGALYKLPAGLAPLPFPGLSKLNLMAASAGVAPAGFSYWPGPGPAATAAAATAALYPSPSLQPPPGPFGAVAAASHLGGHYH
Summary of the method: (§1)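 Yeast served to express human transcription factors as GST fusions, which were then captured on glutathione beads and labelled with DNA barcodes. Pooled with a tag-only sample, they were incubated with 200 nmole of a 16-mer random double-stranded DNA library for 30 min at room temperature in Tris/NaCl/DTT/glycerol buffer, washed, crosslinked with 0.1% formaldehyde, ligated by proximity, amplified by PCR and sequenced. Dividing each hexamer's read frequency for a factor by its frequency for the tag-only sample gives the binding signal.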

[2] = biological target: ETV5 (Homo sapiens, UniProt P41161 1-510)
Sequence of ETV5 (P41161 whole entry): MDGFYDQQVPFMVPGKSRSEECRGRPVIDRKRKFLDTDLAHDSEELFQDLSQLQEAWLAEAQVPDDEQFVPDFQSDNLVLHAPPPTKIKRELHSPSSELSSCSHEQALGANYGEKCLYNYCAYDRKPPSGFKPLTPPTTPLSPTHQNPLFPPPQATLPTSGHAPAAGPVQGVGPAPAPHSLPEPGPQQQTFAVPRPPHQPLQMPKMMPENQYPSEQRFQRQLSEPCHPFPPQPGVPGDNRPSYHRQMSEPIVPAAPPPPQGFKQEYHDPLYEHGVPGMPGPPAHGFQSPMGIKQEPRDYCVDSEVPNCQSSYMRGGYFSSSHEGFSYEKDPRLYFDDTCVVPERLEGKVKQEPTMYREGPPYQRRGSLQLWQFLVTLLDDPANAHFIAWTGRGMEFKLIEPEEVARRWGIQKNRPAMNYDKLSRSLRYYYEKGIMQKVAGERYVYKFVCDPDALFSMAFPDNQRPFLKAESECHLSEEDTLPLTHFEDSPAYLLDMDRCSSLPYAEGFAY
Summary of the method: as §1

[3] = biological target: T2, SPIC (Homo sapiens, UniProt Q8N5J4 1-248)
T2 sequence: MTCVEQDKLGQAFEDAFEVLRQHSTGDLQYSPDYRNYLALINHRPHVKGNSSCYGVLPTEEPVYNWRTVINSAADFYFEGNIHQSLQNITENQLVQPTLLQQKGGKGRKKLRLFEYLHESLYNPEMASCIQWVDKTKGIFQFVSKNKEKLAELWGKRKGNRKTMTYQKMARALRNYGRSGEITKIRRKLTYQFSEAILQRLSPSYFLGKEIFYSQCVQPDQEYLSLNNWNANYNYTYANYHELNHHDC
Summary of the method: as §1

[4] = biological target: ELF4 (Homo sapiens, UniProt Q99607 1-663)
Sequence of ELF4 (Q99607 whole entry): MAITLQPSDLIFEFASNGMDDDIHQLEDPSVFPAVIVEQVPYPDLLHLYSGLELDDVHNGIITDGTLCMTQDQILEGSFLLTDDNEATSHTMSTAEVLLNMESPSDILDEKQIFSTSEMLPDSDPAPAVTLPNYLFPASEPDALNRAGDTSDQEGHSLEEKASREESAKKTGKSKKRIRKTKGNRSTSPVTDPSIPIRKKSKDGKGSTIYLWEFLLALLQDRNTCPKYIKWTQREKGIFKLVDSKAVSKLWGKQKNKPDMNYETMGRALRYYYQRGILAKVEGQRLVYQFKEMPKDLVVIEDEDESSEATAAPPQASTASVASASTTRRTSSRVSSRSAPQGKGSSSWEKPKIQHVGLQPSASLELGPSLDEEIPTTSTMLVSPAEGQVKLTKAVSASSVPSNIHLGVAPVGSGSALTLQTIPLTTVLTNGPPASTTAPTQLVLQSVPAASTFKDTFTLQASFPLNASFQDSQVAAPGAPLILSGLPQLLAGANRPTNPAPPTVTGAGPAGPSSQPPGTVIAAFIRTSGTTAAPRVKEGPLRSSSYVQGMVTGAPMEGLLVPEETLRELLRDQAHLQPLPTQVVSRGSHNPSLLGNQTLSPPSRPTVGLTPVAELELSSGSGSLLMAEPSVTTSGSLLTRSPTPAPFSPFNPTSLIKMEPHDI
Summary of the method: as §1

[5] = biological target: T3, ELK4 (Homo sapiens, UniProt P28324-2 1-405)
T3 sequence: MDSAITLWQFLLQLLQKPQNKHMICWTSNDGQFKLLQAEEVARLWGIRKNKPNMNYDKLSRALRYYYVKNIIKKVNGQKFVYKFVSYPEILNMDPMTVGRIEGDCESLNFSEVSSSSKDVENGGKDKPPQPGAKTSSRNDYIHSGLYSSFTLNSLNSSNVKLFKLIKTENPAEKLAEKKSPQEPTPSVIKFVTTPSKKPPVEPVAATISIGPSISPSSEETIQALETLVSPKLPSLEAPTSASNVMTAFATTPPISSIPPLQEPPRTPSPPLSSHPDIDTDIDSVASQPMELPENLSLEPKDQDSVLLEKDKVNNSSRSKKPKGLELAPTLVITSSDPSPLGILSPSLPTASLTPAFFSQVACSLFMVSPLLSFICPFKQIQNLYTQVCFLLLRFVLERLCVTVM
Summary of the method: as §1

[6] = biological target: T4, ETV2 (Homo sapiens, UniProt O00321 1-342)
T4 sequence: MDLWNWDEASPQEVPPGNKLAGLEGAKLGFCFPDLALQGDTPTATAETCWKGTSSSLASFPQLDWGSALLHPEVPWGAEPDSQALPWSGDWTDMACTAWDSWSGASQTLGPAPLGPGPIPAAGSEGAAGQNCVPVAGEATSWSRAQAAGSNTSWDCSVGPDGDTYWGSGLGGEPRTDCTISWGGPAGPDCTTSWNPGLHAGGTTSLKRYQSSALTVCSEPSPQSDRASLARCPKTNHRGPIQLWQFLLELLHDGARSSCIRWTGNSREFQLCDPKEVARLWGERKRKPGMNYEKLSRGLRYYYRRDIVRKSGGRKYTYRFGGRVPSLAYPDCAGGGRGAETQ
Summary of the method: as §1

[7] = biological target: T5, ELF3 (Homo sapiens, UniProt P78545 1-371)
T5 sequence: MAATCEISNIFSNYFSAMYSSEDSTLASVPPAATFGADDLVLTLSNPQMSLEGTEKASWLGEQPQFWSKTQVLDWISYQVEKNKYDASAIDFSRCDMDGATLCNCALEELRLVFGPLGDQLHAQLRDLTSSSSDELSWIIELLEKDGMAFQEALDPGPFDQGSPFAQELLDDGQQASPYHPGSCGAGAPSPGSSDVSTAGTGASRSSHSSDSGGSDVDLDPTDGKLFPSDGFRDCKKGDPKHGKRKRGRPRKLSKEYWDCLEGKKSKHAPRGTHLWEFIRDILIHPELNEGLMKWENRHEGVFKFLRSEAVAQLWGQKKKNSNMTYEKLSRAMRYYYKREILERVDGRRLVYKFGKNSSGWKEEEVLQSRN
Summary of the method: as §1

[8] = biological target: ETV1 (Homo sapiens, UniProt P50549 1-477)
Sequence of ETV1 (P50549 whole entry): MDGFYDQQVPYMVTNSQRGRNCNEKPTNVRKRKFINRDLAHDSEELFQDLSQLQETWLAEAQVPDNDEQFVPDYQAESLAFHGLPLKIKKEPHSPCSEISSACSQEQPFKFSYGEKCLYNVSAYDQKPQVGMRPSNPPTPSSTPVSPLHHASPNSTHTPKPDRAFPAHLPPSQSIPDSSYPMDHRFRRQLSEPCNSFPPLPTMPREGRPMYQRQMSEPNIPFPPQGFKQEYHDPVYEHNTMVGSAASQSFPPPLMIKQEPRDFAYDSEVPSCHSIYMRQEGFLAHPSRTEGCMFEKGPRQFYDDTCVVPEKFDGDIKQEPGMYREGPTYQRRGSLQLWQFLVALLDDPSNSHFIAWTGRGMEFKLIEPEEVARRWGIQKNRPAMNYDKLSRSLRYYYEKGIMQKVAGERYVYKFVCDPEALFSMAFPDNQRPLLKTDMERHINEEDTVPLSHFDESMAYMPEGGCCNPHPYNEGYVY
Summary of the method: as §1

[9] = biological target: T6, ETV3L (Homo sapiens, UniProt Q6ZN32 1-361)
T6 sequence: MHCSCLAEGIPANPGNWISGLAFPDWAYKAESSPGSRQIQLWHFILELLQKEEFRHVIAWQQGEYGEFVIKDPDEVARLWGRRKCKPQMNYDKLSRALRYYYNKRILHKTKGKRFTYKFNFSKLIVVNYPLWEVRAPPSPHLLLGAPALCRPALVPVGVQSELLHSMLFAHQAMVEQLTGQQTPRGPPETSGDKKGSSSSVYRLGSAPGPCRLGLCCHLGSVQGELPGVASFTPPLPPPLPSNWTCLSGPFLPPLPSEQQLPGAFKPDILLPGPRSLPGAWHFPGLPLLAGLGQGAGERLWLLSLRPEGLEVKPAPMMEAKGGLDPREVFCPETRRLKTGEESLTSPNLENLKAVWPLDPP
Summary of the method: as §1

[10] = biological target: T7, ETS2 (Homo sapiens, UniProt P15036 1-469)
T7 sequence: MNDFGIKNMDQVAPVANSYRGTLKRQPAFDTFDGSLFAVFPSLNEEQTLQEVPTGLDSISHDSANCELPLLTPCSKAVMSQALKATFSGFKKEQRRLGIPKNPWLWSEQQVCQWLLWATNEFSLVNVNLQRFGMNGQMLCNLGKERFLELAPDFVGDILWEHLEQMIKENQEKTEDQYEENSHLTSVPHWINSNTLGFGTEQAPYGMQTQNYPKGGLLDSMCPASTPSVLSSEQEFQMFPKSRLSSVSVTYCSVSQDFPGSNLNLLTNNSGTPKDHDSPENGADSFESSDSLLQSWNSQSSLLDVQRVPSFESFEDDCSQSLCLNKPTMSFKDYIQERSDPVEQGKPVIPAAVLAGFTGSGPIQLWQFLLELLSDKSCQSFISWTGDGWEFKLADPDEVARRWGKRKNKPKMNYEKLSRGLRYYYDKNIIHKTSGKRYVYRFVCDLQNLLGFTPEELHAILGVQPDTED
Summary of the method: as §1

[11] = biological target: T8, SPDEF (Homo sapiens, UniProt O95238 1-335)
T8 sequence: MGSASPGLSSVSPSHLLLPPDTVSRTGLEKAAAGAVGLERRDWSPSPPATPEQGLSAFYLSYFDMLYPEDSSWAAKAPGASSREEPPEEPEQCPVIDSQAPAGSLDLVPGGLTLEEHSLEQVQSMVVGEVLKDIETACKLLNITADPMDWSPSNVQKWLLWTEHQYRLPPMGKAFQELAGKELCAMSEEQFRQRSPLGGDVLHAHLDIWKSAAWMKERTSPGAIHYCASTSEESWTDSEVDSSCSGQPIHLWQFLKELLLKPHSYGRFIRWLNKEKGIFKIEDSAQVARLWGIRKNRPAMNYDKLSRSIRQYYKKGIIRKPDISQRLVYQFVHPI
Summary of the method: as §1

[12] = biological target: T9, ETV7 (Homo sapiens, UniProt Q9Y603 1-341)
T9 sequence: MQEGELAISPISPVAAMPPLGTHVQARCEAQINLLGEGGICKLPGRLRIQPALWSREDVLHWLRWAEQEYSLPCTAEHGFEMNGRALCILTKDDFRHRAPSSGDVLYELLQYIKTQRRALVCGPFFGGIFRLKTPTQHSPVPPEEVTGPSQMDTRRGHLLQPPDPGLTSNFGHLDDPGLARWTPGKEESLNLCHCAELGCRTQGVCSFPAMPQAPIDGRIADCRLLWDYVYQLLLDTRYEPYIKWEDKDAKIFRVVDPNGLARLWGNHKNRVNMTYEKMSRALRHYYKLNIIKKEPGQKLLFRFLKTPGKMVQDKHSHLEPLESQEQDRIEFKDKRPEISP
Summary of the method: as §1

[13] = biological target: T10, ETV3 (Homo sapiens, UniProt P41162-2 1-143)
T10 sequence: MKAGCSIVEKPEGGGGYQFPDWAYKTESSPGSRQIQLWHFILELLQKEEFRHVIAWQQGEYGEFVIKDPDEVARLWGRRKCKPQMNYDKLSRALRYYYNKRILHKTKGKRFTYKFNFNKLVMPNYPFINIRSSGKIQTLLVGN
Summary of the method: as §1

[14] = biological target: ETV6 (Homo sapiens, UniProt P41212 1-452)
Sequence of ETV6 (P41212 whole entry): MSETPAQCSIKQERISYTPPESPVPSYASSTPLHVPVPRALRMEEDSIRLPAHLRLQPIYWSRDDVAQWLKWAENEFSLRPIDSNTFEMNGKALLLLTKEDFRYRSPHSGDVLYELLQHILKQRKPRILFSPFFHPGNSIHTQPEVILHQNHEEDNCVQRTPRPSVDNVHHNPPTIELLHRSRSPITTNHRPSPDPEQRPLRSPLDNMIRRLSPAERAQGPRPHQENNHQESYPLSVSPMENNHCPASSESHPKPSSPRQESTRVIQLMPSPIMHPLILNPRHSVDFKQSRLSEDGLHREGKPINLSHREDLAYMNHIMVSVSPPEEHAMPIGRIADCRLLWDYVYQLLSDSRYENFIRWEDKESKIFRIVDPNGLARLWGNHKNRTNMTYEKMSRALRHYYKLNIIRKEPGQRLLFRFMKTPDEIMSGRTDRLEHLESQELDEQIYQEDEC
Summary of the method: as §1

[15] = biological target: T11, ERF (Homo sapiens, UniProt P50548 1-548)
T11 sequence: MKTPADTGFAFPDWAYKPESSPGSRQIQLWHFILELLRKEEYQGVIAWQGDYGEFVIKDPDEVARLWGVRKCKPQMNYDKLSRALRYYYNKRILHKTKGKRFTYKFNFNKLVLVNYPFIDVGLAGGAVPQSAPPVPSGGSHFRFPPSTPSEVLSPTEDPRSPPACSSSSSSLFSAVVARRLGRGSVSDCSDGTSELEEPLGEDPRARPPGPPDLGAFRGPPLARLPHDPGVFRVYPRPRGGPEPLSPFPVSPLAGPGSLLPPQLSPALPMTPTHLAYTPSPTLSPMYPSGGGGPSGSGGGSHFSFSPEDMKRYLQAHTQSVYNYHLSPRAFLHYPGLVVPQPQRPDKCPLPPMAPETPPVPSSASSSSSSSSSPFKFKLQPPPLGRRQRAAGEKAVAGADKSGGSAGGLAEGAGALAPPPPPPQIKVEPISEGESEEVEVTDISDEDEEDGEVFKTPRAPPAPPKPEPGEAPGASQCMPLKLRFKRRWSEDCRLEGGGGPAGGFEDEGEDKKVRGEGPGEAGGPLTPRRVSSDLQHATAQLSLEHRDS
Summary of the method: as §1

[16] = biological target: T12, ELF5 (Homo sapiens, UniProt Q9UKW6-2 1-255)
T12 sequence: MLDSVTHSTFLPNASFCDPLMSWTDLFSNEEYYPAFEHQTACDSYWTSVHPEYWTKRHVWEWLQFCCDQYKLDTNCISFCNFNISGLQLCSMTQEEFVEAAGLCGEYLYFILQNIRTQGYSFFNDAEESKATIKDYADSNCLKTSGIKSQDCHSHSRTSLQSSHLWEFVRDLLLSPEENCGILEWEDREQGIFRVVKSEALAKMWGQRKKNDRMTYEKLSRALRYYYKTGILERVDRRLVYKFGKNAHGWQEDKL
Summary of the method: as §1

Sequence	binding signal [1]	binding signal [2]	binding signal [3]	binding signal [4]	binding signal [5]	binding signal [6]	binding signal [7]	binding signal [8]	binding signal [9]	binding signal [10]	binding signal [11]	binding signal [12]	binding signal [13]	binding signal [14]	binding signal [15]	binding signal [16]
CAAGGT	1.04 fold enrichment (6-mer frequency, TF over GST control)	1.04 fold enrichment (6-mer frequency, TF over GST control)	1 fold enrichment (6-mer frequency, TF over GST control)	1.11 fold enrichment (6-mer frequency, TF over GST control)	1.16 fold enrichment (6-mer frequency, TF over GST control)	1.12 fold enrichment (6-mer frequency, TF over GST control)	1.15 fold enrichment (6-mer frequency, TF over GST control)	1.13 fold enrichment (6-mer frequency, TF over GST control)	1.12 fold enrichment (6-mer frequency, TF over GST control)	1.11 fold enrichment (6-mer frequency, TF over GST control)	1.03 fold enrichment (6-mer frequency, TF over GST control)	1.1 fold enrichment (6-mer frequency, TF over GST control)	1.02 fold enrichment (6-mer frequency, TF over GST control)	1.01 fold enrichment (6-mer frequency, TF over GST control)		
GCTGAC	1.12 fold enrichment (6-mer frequency, TF over GST control)	1.03 fold enrichment (6-mer frequency, TF over GST control)	1.1 fold enrichment (6-mer frequency, TF over GST control)	1.1 fold enrichment (6-mer frequency, TF over GST control)	1.05 fold enrichment (6-mer frequency, TF over GST control)	1.38 fold enrichment (6-mer frequency, TF over GST control)	1.27 fold enrichment (6-mer frequency, TF over GST control)	1.03 fold enrichment (6-mer frequency, TF over GST control)	1.09 fold enrichment (6-mer frequency, TF over GST control)	1.11 fold enrichment (6-mer frequency, TF over GST control)		1.12 fold enrichment (6-mer frequency, TF over GST control)	1.17 fold enrichment (6-mer frequency, TF over GST control)	1 fold enrichment (6-mer frequency, TF over GST control)	1.08 fold enrichment (6-mer frequency, TF over GST control)	1.05 fold enrichment (6-mer frequency, TF over GST control)
